# Measured values taken from ChEMBL document CHEMBL2218924, “A broad activity screen in support of a chemogenomic map for kinase signalling research and drug discovery” (Biochem J, 2013).
# Legend:
# [1] = target: T1, Ephrin type-A receptor 3 (Homo sapiens) (UniProt P29320); conditions: at 10 µM
# T1 sequence (whole entry): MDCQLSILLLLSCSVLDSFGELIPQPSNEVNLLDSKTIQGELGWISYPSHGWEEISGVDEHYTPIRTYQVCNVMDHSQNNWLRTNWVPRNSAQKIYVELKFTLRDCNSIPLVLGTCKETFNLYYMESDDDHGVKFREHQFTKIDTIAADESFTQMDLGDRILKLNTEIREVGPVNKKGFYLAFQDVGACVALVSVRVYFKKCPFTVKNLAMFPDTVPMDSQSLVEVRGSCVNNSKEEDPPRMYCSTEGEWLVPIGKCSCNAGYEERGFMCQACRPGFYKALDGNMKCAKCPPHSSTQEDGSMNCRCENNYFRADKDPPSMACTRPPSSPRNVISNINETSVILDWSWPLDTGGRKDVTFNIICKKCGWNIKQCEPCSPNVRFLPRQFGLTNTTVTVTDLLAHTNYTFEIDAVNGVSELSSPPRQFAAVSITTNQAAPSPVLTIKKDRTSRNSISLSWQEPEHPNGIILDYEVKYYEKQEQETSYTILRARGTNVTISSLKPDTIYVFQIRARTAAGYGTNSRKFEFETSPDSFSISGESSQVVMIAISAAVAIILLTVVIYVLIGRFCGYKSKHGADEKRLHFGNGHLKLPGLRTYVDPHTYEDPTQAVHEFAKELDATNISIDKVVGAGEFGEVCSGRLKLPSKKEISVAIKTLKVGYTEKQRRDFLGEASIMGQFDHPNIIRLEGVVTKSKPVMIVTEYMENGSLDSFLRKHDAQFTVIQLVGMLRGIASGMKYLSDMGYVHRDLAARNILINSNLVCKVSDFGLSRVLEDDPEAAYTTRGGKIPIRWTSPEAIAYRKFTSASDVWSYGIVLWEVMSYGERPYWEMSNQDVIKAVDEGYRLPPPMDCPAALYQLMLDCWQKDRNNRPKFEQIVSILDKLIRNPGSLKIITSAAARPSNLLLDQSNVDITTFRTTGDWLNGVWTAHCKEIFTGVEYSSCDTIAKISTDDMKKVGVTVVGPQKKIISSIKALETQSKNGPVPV
# [2] = target: Ephrin type-A receptor 4 (Homo sapiens) (UniProt P54764); conditions: at 1 µM
# Chain of Ephrin type-A receptor 4 (Homo sapiens) (P54764 whole entry): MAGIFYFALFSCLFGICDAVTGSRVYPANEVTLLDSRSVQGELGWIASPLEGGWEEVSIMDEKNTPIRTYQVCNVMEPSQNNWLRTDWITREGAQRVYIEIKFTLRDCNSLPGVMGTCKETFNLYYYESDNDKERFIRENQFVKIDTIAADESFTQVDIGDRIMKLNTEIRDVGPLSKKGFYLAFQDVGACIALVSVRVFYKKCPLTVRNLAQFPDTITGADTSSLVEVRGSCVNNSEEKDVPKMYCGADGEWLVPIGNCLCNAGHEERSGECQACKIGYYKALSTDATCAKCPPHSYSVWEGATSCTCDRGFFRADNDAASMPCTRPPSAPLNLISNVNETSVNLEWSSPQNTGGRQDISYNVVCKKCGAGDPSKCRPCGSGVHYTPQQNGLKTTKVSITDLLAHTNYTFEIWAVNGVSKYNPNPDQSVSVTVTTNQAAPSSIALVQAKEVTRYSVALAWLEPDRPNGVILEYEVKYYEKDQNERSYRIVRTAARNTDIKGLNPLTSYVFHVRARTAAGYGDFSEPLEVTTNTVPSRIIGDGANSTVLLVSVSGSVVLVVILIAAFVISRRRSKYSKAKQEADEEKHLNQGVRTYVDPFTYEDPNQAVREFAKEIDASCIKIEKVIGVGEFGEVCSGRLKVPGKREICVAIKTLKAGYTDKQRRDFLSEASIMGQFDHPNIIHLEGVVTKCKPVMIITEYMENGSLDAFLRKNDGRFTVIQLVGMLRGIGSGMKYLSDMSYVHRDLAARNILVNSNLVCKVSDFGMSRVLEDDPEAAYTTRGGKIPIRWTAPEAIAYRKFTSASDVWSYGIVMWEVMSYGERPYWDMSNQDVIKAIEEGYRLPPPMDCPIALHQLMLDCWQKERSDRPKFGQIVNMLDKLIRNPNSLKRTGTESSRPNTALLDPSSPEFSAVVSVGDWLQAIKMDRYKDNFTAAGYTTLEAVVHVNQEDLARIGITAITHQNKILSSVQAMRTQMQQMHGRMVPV
# [3] = target: Ephrin type-A receptor 4 (Homo sapiens) (UniProt P54764); conditions: at 10 µM
# [4] = target: Ephrin type-A receptor 5 (Homo sapiens) (UniProt P54756); conditions: at 1 µM
# Chain of Ephrin type-A receptor 5 (Homo sapiens) (P54756 whole entry): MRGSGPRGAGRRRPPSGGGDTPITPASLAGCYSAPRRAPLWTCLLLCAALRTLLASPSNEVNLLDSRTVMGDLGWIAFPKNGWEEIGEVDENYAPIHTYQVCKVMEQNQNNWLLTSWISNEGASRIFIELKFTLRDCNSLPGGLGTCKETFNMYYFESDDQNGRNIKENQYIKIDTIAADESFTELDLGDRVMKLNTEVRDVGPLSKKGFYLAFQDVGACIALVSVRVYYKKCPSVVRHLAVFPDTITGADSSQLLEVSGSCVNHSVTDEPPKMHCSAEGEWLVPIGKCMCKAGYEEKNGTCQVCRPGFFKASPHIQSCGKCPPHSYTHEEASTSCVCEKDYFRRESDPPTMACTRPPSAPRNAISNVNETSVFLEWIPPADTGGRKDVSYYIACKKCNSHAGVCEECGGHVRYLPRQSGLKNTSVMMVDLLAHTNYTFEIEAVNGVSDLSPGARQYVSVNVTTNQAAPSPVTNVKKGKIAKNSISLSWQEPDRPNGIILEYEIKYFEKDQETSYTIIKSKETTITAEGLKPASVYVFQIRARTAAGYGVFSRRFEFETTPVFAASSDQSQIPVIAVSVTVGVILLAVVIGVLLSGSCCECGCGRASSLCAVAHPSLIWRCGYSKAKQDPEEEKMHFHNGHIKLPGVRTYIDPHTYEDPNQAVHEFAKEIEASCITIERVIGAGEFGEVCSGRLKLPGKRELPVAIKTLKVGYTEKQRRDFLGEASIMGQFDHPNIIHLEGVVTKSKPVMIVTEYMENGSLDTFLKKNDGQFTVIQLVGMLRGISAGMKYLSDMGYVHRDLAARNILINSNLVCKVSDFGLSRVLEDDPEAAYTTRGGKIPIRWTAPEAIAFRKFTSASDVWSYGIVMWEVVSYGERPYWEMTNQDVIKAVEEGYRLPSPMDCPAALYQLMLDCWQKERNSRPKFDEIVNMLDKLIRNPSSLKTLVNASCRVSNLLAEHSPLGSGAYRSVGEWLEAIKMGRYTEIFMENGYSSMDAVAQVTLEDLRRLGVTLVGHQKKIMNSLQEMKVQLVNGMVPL
# [5] = target: Ephrin type-A receptor 5 (Homo sapiens) (UniProt P54756); conditions: at 10 µM
# [6] = target: T2, Ephrin type-A receptor 8 (Homo sapiens) (UniProt P29322); conditions: at 1 µM
# T2 sequence (whole entry): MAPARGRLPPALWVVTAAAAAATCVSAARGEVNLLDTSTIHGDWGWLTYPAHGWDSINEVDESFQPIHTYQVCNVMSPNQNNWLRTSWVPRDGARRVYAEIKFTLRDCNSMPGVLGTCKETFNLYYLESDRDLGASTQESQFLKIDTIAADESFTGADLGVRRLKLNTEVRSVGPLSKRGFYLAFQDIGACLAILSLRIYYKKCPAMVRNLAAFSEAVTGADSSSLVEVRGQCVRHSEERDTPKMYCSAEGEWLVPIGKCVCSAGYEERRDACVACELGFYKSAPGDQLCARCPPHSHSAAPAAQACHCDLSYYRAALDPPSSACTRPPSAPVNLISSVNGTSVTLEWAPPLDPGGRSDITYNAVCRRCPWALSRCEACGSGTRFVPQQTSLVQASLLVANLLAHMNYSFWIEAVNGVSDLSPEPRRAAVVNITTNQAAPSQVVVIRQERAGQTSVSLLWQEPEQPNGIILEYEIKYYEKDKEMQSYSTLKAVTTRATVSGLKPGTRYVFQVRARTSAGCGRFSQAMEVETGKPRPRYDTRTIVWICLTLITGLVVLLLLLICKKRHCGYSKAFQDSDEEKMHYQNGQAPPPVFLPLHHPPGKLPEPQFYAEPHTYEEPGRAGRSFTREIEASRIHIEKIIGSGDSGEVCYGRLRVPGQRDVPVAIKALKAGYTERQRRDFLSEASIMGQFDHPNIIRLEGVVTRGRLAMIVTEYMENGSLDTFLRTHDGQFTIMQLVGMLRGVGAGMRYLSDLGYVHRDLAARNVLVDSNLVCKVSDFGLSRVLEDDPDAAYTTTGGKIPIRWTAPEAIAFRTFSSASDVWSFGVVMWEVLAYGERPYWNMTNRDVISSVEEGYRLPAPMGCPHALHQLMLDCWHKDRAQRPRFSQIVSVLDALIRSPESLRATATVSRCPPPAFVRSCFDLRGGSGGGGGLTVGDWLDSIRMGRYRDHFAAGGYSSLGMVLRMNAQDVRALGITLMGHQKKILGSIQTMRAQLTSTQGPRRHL
# [7] = target: T2, Ephrin type-A receptor 8 (Homo sapiens); conditions: at 10 µM
# [8] = target: T3, Ephrin type-B receptor 1 (Homo sapiens) (UniProt P54762); conditions: at 1 µM
# T3 sequence (whole entry): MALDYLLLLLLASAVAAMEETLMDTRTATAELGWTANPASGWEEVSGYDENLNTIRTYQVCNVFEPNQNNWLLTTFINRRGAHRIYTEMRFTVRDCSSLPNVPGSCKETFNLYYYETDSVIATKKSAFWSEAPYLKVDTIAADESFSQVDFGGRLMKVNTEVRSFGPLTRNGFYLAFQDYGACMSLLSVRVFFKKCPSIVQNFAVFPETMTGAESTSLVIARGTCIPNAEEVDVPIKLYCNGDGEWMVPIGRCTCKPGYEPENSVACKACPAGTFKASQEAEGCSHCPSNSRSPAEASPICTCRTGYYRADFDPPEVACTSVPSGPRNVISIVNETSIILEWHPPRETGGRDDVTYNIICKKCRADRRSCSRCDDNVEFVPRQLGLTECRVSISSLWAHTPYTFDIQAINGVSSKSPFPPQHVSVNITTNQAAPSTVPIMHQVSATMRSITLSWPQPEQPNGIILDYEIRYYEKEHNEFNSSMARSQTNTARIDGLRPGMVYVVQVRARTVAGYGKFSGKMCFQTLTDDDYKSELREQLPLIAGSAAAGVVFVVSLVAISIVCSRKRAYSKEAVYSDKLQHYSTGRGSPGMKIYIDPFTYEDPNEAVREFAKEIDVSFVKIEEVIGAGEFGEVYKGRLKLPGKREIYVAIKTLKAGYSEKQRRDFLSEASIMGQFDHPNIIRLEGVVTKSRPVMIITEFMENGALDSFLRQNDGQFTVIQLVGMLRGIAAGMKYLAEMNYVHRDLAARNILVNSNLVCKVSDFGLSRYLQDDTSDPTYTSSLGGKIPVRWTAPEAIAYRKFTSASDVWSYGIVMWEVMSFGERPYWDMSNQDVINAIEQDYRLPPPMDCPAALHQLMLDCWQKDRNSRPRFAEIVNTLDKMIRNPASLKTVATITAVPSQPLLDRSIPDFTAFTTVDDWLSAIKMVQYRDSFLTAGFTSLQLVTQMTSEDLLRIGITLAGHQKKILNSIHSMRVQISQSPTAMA
# [9] = target: T3, Ephrin type-B receptor 1 (Homo sapiens); conditions: at 10 µM
# [10] = target: T4, Ephrin type-B receptor 3 (Homo sapiens) (UniProt P54753); conditions: at 1 µM
# T4 sequence (whole entry): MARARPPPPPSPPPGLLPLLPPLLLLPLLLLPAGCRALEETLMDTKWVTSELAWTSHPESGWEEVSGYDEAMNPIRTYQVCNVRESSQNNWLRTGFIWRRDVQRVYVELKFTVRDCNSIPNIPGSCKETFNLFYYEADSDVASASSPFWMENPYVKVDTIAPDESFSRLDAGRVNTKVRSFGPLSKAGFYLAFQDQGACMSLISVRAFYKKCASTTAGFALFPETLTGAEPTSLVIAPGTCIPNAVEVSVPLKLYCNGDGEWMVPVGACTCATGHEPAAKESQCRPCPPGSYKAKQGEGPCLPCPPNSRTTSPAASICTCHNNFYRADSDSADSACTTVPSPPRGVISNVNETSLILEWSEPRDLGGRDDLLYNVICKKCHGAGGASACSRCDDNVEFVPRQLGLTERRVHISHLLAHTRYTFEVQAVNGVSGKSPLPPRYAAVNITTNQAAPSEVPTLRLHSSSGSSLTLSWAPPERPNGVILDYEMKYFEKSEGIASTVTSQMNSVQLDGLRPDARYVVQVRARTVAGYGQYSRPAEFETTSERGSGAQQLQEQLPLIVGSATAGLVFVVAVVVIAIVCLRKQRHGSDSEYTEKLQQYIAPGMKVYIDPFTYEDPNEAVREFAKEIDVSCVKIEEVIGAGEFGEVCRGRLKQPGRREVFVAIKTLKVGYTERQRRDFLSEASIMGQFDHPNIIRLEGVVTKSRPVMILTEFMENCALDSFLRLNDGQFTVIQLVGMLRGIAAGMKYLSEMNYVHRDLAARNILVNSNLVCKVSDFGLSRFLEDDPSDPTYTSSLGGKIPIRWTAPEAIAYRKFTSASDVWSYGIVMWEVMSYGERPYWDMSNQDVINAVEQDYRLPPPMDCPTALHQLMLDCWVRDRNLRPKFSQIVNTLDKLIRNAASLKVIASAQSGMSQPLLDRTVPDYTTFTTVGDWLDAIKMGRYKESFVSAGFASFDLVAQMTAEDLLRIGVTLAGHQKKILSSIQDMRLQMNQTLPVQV
# [11] = target: T4, Ephrin type-B receptor 3 (Homo sapiens); conditions: at 10 µM
# [12] = target: T5, Ephrin type-B receptor 4 (Homo sapiens) (UniProt P54760); conditions: at 1 µM
# T5 sequence (whole entry): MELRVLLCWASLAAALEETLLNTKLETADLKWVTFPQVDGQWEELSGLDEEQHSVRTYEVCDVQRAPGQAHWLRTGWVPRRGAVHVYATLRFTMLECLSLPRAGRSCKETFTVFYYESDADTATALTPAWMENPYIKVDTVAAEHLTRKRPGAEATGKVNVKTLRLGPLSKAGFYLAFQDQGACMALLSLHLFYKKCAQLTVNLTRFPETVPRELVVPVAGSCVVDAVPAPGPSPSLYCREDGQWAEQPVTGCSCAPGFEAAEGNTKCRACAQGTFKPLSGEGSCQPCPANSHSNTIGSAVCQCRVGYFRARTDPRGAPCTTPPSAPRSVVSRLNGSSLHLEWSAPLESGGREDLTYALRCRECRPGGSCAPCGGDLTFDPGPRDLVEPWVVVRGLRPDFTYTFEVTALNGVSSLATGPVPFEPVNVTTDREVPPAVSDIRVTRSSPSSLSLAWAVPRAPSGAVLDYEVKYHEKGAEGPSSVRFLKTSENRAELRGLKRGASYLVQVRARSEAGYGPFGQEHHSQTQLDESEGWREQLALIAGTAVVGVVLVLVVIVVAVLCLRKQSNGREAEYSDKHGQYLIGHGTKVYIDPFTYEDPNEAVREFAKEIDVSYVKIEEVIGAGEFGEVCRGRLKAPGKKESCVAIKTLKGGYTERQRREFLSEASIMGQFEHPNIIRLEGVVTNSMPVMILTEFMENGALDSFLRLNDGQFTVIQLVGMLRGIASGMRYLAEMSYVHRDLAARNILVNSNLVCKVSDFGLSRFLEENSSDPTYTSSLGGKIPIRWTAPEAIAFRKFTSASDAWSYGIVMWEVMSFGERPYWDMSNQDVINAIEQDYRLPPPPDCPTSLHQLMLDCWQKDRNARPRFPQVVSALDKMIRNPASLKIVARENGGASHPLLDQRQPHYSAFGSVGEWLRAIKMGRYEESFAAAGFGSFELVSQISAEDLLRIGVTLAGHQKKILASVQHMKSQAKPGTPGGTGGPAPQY
# [13] = target: T5, Ephrin type-B receptor 4 (Homo sapiens); conditions: at 10 µM
# [14] = target: Receptor tyrosine-protein kinase erbB-4 (Homo sapiens) (UniProt Q15303); conditions: at 1 µM
# Chain of Receptor tyrosine-protein kinase erbB-4 (Homo sapiens) (Q15303 whole entry): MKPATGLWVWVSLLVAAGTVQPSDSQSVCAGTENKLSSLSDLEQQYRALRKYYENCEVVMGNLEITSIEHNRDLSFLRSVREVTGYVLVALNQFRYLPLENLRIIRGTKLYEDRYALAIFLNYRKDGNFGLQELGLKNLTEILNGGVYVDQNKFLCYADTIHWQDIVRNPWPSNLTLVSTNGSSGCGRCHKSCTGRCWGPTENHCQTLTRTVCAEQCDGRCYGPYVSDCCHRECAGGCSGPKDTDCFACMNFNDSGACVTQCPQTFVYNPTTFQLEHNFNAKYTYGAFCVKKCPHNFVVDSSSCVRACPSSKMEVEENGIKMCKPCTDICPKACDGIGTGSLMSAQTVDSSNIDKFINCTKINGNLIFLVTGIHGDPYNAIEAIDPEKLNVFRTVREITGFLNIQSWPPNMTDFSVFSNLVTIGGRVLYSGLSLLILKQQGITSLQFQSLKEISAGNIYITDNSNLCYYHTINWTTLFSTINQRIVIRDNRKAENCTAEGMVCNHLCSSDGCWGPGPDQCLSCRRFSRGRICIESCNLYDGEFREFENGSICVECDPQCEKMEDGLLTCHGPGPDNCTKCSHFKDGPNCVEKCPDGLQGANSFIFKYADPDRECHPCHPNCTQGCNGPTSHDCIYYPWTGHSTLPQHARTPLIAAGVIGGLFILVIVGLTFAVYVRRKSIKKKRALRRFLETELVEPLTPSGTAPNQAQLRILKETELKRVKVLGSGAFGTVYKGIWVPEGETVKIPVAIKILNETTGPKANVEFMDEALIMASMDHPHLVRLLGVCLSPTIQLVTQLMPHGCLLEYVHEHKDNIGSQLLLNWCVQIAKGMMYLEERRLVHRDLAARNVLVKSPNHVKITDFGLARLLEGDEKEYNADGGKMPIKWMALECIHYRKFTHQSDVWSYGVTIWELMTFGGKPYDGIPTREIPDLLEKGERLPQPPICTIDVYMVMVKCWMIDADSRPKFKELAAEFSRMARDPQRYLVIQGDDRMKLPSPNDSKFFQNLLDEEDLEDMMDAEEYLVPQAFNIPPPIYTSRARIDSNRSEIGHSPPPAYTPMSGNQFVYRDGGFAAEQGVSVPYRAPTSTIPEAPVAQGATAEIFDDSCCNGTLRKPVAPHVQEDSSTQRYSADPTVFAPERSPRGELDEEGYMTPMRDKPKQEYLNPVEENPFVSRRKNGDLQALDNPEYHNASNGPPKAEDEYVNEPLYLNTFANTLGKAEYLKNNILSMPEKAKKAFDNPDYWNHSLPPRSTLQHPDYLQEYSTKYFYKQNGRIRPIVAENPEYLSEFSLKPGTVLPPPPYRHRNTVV
# [15] = target: Receptor tyrosine-protein kinase erbB-4 (Homo sapiens) (UniProt Q15303); conditions: at 10 µM
# [16] = target: Focal adhesion kinase 1 (Homo sapiens) (UniProt Q05397); conditions: at 1 µM
# Chain of Focal adhesion kinase 1 (Homo sapiens) (Q05397 2-1052 limits assumed): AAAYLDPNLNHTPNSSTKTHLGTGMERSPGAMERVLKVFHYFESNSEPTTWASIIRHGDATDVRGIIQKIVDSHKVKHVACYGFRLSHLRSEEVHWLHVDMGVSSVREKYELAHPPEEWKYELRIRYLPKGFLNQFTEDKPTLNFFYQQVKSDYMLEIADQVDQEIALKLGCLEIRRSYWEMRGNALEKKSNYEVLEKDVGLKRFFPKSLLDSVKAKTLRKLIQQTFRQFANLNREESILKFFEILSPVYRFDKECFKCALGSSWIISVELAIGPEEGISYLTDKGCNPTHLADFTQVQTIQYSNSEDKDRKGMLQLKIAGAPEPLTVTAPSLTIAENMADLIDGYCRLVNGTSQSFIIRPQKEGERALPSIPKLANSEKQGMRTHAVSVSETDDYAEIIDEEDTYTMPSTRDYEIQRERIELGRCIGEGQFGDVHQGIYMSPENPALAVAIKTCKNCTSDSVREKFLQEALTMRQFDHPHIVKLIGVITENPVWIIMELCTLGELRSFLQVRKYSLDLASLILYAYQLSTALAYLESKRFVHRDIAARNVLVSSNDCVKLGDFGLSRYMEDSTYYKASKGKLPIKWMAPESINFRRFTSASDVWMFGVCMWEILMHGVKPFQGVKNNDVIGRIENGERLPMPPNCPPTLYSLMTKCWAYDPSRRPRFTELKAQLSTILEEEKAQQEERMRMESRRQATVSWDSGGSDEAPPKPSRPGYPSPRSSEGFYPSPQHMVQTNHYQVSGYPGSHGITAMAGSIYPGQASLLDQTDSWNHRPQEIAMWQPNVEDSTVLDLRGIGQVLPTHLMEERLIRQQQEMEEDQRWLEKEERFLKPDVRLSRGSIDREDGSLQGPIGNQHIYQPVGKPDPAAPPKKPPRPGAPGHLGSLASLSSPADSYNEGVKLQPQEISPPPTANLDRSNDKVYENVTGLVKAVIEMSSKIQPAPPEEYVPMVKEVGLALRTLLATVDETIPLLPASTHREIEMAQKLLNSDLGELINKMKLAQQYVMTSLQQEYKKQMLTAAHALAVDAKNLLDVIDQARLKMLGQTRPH
# [17] = target: Ephrin type-A receptor 7 (Homo sapiens) (UniProt Q15375); conditions: at 1 µM
# [18] = target: T6, Ephrin type-B receptor 2 (Homo sapiens) (UniProt P29323); conditions: at 10 µM
# T6 sequence (whole entry): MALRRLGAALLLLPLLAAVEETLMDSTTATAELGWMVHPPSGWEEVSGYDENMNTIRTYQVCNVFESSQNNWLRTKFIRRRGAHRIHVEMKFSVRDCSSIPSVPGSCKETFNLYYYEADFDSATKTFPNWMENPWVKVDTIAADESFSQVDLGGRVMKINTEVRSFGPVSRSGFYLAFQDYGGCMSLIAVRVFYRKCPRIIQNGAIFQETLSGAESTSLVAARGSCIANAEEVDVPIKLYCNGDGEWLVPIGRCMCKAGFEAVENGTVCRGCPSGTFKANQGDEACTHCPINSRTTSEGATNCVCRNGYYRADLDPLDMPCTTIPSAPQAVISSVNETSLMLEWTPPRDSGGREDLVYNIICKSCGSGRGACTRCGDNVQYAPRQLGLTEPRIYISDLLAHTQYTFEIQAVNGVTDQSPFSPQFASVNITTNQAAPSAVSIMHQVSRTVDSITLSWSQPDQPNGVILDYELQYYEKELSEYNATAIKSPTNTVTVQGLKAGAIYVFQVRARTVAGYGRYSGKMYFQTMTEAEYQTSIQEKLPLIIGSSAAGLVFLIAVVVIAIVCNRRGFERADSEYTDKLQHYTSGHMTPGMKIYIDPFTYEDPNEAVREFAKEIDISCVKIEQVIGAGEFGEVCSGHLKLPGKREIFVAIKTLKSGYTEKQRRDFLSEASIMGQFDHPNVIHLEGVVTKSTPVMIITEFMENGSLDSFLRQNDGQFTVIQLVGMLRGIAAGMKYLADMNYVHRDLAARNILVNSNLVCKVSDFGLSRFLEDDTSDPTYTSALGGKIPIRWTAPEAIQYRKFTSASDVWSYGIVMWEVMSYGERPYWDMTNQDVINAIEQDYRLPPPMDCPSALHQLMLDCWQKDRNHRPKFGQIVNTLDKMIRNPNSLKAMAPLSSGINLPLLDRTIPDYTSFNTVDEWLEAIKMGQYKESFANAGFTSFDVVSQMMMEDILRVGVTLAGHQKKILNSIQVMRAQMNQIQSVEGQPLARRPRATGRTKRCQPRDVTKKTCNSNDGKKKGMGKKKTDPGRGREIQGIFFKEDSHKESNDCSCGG
Compound,residual activity [1],residual activity [2],residual activity [3],residual activity [4],residual activity [5],residual activity [6],residual activity [7],residual activity [8],residual activity [9],residual activity [10],residual activity [11],residual activity [12],residual activity [13],residual activity [14],residual activity [15],residual activity [16],residual activity [17],residual activity [18]
O=C1NC(=O)c2c1c1c3ccccc3[nH]c1n1cncc21,83%,98%,94%,105%,76%,88%,93%,90%,74%,121% (inactive),97%,82%,73%,87%,73%,57%,–,–
Nc1ncnc2[nH]nc(Nc3ccc(F)cc3)c12,42%,111%,77%,82%,34%,–,43%,–,–,123% (inactive),107%,42%,6%,18%,11%,109%,105%,9%
